Test results reported in the supplement of paper PMC10849652.
Targets with a hit are over-represented here; the source holds about 8,800 in all. About 0.5% of all pairs of compound and target were hits. Values without a mark were called inactive.

Experiments:
Test in all cases: log2 fold change, soluble protein after heating vs DMSO (PISA); higher = thermal stabilisation; K562 lysate, 10 uM; active = over 0.2 and 3.5 SD of the protein, either way, in both replicates (recomputed)
erlotinib = compound: C#Cc1cccc(Nc2ncnc3cc(OCCOC)c(OCCOC)cc23)c1 [erlotinib]
In short: (§1)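 A 30 min treatment with 10 μM compound was applied to crude K562 extract at 1 mg/mL protein in PBS pH 7.4 with 1 mM MgCl2. Heating for 3 min spanned 48°C-58°C, after which aliquots were pooled, adjusted to 0.5% NP-40 at 4°C and spun at 21,000xg for 90 min. TMTpro 16plex LC-MS/MS of the supernatant, with channel sums equalised, gave values recorded as log-two fold change in thermal stability against solvent controls, from duplicates.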

[1] = compound: C/C(=N\NC(=O)C1=CC(=CC=C1)S(=O)(=O)N2CCOCC2)/C3=C(C=CC(=C3)Cl)O
In short: as §1

[2] = compound: C1=CC(=CC=C1C2=NC3=C(N2)C=C(C=C3)C(=O)N)OC4=CC=C(C=C4)Cl
In short: as §1

[3] = compound: C1=CC2=C(C=CC(=C2)/C=C\3/C(=O)NC(=NCC4=CC=CS4)S3)N=C1
In short: as §1

[4] = compound: C1=CC2=NC=CN=C2C=C1/C=C/3\C(=O)NC(=O)S3
In short: as §1

[5] = compound: C1=CC=C(C=C1)C2=NC(=C(N2)C3=CC=NC=C3)C4=CC(=C(C=C4)Cl)O
In short: as §1

[6] = compound: C1=CC=C2C(=C1)C3=NNC4=CC=CC(=C43)C2=O
In short: as §1

[7] = compound: C1CCN(C1)C(=O)NC2=CC=CC(=C2)NC3=NC=C(C(=N3)NCCC4=CN=CN4)Br
In short: as §1

[8] = compound: C1CN(CCC1(CC2=CC=C(C=C2)Cl)N)C3=NC=NC4=C3C=CN4
In short: as §1

IRAK-1-4 Inhibitor I = compound: C1COCCN1CCN2C3=CC=CC=C3N=C2NC(=O)C4=CC(=CC=C4)[N+](=O)[O-] [IRAK-1-4 Inhibitor I]
In short: as §1

ibrutinib = compound: C=CC(=O)N1CCC[C@@H](n2nc(-c3ccc(Oc4ccccc4)cc3)c3c(N)ncnc32)C1 [ibrutinib]
In short: as §1

[9] = compound: CC(=O)c1cnc2ccc(-c3cc(Cl)c(O)c(Cl)c3)nc2c1N[C@H]1CC[C@H](CN(C)C)CC1
In short: as §1

ralimetinib = compound: CC(C)(C)Cn1c(N)nc2ccc(-c3[nH]c(C(C)(C)C)nc3-c3ccc(F)cc3)nc21 [ralimetinib]
In short: as §1

[10] = compound: CC(C)(O)CC(=O)NCCn1ccc2ncnc(Nc3ccc(Oc4cccc(C(F)(F)F)c4)c(Cl)c3)c21
In short: as §1

[11] = compound: CC(C)C1=C2N=C(C=C(N2N=C1)NCC3=CC=CC=C3)NCCCCCCN
In short: as §1

[12] = compound: CC1=C(C(CC(=O)N1)C2=CC=C(C=C2)C(F)(F)F)C(=O)NC3=C(C=C4C(=C3)C=NN4)F
In short: as §1

[13] = compound: CC1=C(C2=C(C=C1)C(=O)C3=CC=CC=C3N2CCCN)C
In short: as §1

[14] = compound: CC1=C(C=C(C=C1)NC(=O)C2=CC(=CC=C2)C(C)(C)C#N)NC3=CC4=C(C=C3)N=CN(C4=O)C
In short: as §1

[15] = compound: CC1=C(C=C(C=C1)NC(=O)C2=CC(=CC=C2)N(C)C)NC(=O)C3=CC=C(C=C3)O
In short: as §1

[16] = compound: CC1=CC=C(C=C1)SC2=C3C=C(SC3=CN=C2)C(=O)N
In short: as §1

Sequence of UniProt Q9HBM1 (Q9HBM1 whole entry, looked up): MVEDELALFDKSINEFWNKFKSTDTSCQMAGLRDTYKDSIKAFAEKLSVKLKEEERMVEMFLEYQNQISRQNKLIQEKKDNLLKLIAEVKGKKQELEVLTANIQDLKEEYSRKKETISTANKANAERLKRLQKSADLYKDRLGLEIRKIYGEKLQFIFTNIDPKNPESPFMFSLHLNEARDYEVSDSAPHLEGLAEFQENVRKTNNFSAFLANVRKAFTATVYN
Sequence of UniProt Q96BD8 (Q96BD8 whole entry, looked up): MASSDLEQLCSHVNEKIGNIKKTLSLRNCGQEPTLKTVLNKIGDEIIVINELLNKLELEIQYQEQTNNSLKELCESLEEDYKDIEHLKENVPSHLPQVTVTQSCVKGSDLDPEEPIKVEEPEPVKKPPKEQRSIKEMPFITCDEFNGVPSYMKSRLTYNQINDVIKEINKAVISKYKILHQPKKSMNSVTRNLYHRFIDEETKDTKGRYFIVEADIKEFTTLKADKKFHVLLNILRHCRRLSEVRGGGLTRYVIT
Sequence of UniProt Q15633 (Q15633 whole entry, looked up): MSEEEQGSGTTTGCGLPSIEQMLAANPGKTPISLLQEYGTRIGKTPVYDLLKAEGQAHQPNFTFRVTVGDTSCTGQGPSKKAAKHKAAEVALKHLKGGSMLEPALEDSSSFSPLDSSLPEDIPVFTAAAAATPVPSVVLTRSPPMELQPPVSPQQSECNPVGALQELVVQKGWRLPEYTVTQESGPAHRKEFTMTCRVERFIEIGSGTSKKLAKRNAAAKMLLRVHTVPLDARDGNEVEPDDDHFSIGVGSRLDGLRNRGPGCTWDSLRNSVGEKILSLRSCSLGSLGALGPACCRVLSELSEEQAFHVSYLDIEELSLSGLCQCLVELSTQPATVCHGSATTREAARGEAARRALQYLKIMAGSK
Sequence of UniProt O14975 (O14975 whole entry, looked up): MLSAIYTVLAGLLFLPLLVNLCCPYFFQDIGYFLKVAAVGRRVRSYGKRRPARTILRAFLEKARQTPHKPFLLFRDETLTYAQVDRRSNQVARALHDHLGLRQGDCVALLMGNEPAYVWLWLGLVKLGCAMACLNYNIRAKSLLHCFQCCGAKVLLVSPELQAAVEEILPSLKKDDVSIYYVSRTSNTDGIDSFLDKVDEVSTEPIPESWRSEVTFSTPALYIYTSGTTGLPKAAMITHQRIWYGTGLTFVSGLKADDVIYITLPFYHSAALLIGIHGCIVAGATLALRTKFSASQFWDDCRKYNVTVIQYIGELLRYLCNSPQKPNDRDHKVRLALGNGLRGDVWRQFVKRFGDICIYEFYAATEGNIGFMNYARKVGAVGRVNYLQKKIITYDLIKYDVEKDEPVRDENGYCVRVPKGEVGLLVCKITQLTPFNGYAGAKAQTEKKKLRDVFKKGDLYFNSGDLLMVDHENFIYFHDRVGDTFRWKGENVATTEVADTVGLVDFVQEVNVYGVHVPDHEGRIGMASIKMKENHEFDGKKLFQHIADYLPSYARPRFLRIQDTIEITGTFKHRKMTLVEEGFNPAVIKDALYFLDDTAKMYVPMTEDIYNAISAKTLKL
Sequence of UniProt Q9H7B4 (Q9H7B4 whole entry, looked up): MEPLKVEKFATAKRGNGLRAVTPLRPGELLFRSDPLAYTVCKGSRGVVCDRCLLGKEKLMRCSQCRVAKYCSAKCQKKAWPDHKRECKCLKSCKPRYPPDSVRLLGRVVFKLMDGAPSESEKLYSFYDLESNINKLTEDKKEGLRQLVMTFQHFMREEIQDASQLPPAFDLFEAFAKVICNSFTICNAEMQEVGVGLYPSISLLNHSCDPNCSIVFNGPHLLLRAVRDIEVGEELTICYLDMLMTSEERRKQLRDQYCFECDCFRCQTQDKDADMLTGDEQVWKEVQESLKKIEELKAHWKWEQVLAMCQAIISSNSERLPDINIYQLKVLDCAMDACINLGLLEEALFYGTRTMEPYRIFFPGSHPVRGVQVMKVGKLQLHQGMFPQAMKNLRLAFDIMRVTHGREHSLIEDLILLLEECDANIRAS
Sequence of UniProt Q13586 (Q13586 whole entry, looked up): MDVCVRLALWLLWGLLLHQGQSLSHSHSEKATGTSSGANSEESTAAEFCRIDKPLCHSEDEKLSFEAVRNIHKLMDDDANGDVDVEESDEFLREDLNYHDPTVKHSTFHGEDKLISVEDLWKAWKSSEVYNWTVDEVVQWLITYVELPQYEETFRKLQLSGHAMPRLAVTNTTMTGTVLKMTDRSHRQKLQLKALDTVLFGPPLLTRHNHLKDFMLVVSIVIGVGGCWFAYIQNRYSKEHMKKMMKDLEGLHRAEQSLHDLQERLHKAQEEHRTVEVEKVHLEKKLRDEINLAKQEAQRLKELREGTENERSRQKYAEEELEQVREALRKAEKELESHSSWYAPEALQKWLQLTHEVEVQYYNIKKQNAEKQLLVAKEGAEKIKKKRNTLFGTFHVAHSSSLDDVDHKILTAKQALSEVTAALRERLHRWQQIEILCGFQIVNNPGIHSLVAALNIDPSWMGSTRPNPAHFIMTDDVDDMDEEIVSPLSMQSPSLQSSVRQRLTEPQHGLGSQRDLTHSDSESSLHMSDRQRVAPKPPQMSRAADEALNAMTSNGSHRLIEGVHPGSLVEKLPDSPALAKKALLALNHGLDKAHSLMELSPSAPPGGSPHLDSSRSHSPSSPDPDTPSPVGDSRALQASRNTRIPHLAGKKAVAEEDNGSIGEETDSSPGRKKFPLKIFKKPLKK
Sequence of UniProt Q92844 (Q92844 whole entry, looked up): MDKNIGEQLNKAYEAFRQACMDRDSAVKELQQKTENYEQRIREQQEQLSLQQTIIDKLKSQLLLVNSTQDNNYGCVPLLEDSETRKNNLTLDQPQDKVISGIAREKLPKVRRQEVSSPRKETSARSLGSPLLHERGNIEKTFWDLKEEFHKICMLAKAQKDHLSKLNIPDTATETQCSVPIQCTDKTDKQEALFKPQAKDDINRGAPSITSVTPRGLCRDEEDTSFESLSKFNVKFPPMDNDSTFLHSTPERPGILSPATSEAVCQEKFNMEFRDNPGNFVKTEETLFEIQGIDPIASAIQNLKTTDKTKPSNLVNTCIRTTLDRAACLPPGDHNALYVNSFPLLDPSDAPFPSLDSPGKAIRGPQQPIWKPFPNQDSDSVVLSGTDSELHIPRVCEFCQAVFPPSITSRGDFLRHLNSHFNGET
Sequence of UniProt Q9NP77 (Q9NP77 whole entry, looked up): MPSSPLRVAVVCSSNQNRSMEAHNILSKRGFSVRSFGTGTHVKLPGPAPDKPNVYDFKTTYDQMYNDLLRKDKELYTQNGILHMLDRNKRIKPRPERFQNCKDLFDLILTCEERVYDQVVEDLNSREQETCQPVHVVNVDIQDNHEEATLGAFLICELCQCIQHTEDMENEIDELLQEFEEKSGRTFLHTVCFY
Sequence of UniProt Q9UMZ2 (Q9UMZ2 whole entry, looked up): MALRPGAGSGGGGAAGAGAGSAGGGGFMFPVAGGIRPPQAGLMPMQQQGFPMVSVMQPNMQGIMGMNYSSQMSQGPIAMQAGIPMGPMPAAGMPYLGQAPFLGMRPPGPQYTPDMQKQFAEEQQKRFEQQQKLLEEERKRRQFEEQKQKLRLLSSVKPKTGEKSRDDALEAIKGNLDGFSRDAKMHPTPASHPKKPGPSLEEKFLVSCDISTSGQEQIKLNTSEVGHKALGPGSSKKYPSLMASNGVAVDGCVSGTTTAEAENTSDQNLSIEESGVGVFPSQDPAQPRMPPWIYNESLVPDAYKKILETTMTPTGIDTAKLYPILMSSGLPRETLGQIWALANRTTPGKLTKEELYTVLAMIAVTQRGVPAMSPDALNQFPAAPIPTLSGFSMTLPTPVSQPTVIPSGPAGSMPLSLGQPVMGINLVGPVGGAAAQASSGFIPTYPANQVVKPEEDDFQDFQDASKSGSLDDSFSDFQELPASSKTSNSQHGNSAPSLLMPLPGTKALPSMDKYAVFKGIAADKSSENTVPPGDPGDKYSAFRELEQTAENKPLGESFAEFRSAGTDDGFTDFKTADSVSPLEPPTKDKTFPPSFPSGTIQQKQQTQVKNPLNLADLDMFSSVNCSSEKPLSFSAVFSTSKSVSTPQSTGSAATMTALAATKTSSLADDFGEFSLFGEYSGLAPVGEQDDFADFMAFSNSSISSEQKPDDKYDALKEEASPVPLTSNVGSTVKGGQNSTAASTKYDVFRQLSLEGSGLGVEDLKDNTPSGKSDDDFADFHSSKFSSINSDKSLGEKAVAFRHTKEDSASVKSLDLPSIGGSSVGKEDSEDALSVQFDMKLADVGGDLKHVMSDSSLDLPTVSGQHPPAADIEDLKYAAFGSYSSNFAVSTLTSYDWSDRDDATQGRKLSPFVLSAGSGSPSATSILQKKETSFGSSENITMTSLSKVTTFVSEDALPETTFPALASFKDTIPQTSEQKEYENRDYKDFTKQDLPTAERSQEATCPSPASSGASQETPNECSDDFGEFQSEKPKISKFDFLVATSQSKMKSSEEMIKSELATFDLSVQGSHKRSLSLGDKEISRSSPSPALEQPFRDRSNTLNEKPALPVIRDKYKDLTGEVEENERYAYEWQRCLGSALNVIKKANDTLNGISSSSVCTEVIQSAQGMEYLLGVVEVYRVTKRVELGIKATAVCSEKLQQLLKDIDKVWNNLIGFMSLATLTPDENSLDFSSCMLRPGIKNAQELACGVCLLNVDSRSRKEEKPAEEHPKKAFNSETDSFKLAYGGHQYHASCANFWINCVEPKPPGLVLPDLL
Sequence of UniProt Q99961 (Q99961 whole entry, looked up): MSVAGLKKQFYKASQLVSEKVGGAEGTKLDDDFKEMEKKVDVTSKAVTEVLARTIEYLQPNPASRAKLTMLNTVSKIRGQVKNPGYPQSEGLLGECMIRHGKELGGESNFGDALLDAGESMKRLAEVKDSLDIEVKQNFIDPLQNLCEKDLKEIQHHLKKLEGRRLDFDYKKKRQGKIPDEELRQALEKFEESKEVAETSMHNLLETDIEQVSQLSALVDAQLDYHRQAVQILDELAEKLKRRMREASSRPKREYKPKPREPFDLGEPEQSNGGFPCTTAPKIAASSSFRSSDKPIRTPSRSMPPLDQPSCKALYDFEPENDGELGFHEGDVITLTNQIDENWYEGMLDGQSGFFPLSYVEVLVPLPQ
Sequence of UniProt Q8NHG7 (Q8NHG7 whole entry, looked up): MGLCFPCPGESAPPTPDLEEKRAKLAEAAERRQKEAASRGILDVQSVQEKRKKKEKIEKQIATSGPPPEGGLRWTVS

Target | log2 fold change (erlotinib) | log2 fold change [1] | log2 fold change [2] | log2 fold change [3] | log2 fold change [4] | log2 fold change [5] | log2 fold change [6] | log2 fold change [7] | log2 fold change [8] | log2 fold change (IRAK-1-4 Inhibitor I) | log2 fold change (ibrutinib) | log2 fold change [9] | log2 fold change (ralimetinib) | log2 fold change [10] | log2 fold change [11] | log2 fold change [12] | log2 fold change [13] | log2 fold change [14] | log2 fold change [15] | log2 fold change [16]
SLC20A1 (UniProt Q8WUM9) | 0.032 | 0.059 | 0.089 | -0.097 | 0.005 | 0.02 | 0.085 | 0.069 | 0.214 | 0.05 | 0.022 | -0.028 | -0.013 | -0.08 | 0.05 | 0.072 | -0.015 | 0.027 | 0.002 | -0.054
SRRT (UniProt Q9BXP5) | 0.039 | 0.023 | -0.005 | 0.041 | 0.004 | 0.022 | -0.03 | -0.005 | -0.011 | 0.004 | 0.013 | 0 | 0.026 | 0.006 | -0.01 | -0.024 | -0.012 | -0.008 | 0.043 | -0.001
SVIP (UniProt Q8NHG7) | 0.037 | 0.013 | -0.004 | -0.007 | 0.001 | 0.041 | -0.012 | 0.107 | 0.057 | 0.001 | 0.088 | -0.031 | 0.01 | -0.062 | -0.017 | -0.029 | -0.014 | 0.075 | 0.017 | -0.019
SMIM8 (UniProt Q96KF7) | -0.057 | 0.005 | 0.028 | 0.004 | -0.004 | -0.137 | 0.028 | 0.026 | 0 | 0.058 | 0.073 | -0.02 | 0.059 | -0.136 | -0.095 | -0.025 | -0.128 | 0.038 | 0.053 | -0.006
SSU72 (UniProt Q9NP77) | -0.067 | 0.057 | -0.071 | -0.064 | -0.003 | 0.07 | 0.005 | 0.029 | 0 | 0.001 | 0.075 | 0.031 | 0.026 | -0.002 | 0.038 | -0.018 | 0.025 | 0.001 | 0.015 | 0.03
SYNRG (UniProt Q9UMZ2) | 0.029 | -0.037 | 0.078 | 0.015 | -0.012 | -0.019 | -0.01 | -0.004 | 0.021 | 0.016 | -0.023 | -0.028 | -0.016 | -0.083 | 0.015 | -0.019 | -0.018 | -0.042 | 0.022 | -0.052
SMG7 (UniProt Q92540) | 0.007 | -0.03 | -0.022 | -0.058 | -0.066 | -0.047 | -0.032 | -0.077 | -0.01 | -0.011 | 0.019 | 0.041 | -0.036 | -0.13 | 0.066 | -0.02 | -0.01 | -0.281 | 0.047 | 0.03
SMYD3 (UniProt Q9H7B4) | 0.094 | 0.104 | 0.009 | -0.036 | 0.064 | -0.021 | -0.036 | -0.022 | -0.038 | 0.001 | -0.009 | -0.002 | 0.032 | -0.012 | 0.034 | -0.037 | -0.028 | 0.038 | 0.036 | -0.027
SLC27A2 (UniProt O14975) | -0.025 | 0.478 (active) | -0.122 | 0.099 | 0.048 | 0.007 | -0.016 | -0.038 | -0.035 | 0.614 (active) | 0.243 | -0.024 | -0.013 | 0.245 | 0.11 | -0.041 | -0.035 | 0.069 | -0.089 | 0.031
STK24 (UniProt B4DR80) | 0.019 | 0.02 | 0.018 | -0.04 | -0.003 | -0.004 | 0.198 | 0.045 | 0.013 | -0.007 | 0.024 | 0.218 (active) | 0.005 | 0.024 | 0.001 | -0.019 | -0.019 | -0.018 | -0.019 | -0.018
STIM1 (UniProt Q13586) | -0.037 | 0.089 | -0.014 | 0.021 | 0.001 | -0.016 | -0.059 | -0.009 | 0.005 | -0.01 | 0.033 | 0.043 | 0.023 | -0.021 | 0.027 | 0.003 | 0.023 | 0.001 | 0.008 | 0.027
TARBP2 (UniProt Q15633) | 0.03 | -0.095 | -0.066 | -0.026 | 0.007 | 0.027 | -0.029 | 0.012 | -0.002 | 0.011 | -0.013 | 0 | -0.025 | -0.042 | 0.013 | 0.074 | -0.002 | 0.029 | 0.062 | -0.015
SPC25 (UniProt Q9HBM1) | 0.021 | -0.065 | -0.006 | 0.059 | -0.034 | 0.021 | -0.006 | -0.039 | 0.018 | 0.027 | 0 | -0.058 | -0.038 | 0.015 | -0.002 | -0.032 | -0.017 | 0.016 | 0.002 | 0.006
SKA1 (UniProt Q96BD8) | -0.029 | -0.015 | 0.029 | 0.072 | -0.062 | 0.065 | -0.06 | 0.02 | -0.094 | 0.013 | 0.002 | 0.033 | -0.023 | -0.017 | 0.044 | 0.014 | 0.066 | -0.017 | 0.033 | 0.007
TANK (UniProt Q92844) | 0 | -0.089 | -0.015 | -0.069 | 0.003 | 0.025 | 0.089 | 0.082 | 0 | 0.028 | 0.042 | 0.086 | -0.049 | -0.003 | 0.044 | 0.061 | 0.018 | 0 | 0.054 | 0.002
SH3GL1 (UniProt Q99961) | -0.009 | 0.016 | -0.022 | -0.004 | -0.008 | 0.001 | -0.003 | -0.027 | 0.006 | -0.017 | -0.004 | 0 | 0.031 | 0.006 | -0.015 | -0.03 | 0.017 | 0.025 | 0.006 | -0.012
